ERK EGF block = EGF-driven ERK pathway inhibition; HEK293-V1b, EGF-stimulated phospho-ERK AlphaScreen; Potency, µM (series often up to 11.5 µM), for the others: at the highest dose activity change, negative = inhibition, actives largely listed as inhibitors; 130,000 tested, 0.41% active;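 also: potency is read from the fitted curve at half-maximal effect; plate controls were stimulated vehicle wells for no effect and unstimulated vehicle basal for full effect; nearly all actives have a fitted effect of over 55% in size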
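V1b-HEK293, 1% FBS o/n; cpd 30 min 37C; EGF 25 nM final, 5 min; lyse 10 min; AlphaScreen beads 5 h RT. Normalized DMSO basal vs EGF max; Hill AC50.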
ERK pERK EGF = confirmation of ERK pathway inhibitors under EGF stimulation. shares compounds with ERK EGF block. HEK293 EGF-stimulated ERK phosphorylation, AlphaScreen. Potency, µM (highest dose often 57.5 µM), without a hit: at the highest dose activity change, negative = inhibition, hits mostly inhibitors. 60 tested, 60% active. AID 1725
c-Raf inh = c-Raf inhibition, ERK pathway follow-up. c-Raf kinase inhibition, homogeneous biochemical assay. 70 tested, under 10 active. shares compounds with ERK EGF block. activity change, negative = inhibition, % at 76.9 µM. AID 1728
MEK1 kinase inh = blocks human MEK1 kinase activity in ERK pathway follow-up; shares compounds with ERK EGF block; homogeneous MEK kinase activity assay, ERK pathway; Potency, µM (top dose mostly 76.9 µM), inactives show at the top dose activity change, negative = inhibition, actives largely listed as inhibitors; 70 tested, under 10 active; AID 1732
Target sequence (Q02750 whole entry, looked up): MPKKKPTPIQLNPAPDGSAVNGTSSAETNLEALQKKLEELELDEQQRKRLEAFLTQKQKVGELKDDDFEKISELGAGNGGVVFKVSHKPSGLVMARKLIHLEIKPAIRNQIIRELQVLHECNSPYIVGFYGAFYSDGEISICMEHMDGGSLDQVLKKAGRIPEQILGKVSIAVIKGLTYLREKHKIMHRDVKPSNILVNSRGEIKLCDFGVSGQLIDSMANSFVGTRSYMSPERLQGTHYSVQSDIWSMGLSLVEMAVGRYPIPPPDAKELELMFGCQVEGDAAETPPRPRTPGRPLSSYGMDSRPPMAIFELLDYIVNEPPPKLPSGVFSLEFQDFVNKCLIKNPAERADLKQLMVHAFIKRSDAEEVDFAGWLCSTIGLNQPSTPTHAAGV
An asterisk follows results filed as active; [ ] = remark or other dose. This is one part of a sample in which hits are shown more often than they occur. Calls follow the shape of the dose curve; as a rule, active = well fitted curve in the direction sought with a large enough effect; inconclusive = small, poorly fitted or top-dose-only effect, or another doubt; inactive = no such curve, though single readings can be large; an effect the other way counts as inactive or inconclusive.

How did O=C(O)c1cc(=O)c2cccc(O)c2[nH]1 do in these assays?
ERK EGF block: -12%

Results for O=C(/C=C/c1ccccc1)NC(=S)Nc1ccc(CN2CCOCC2)cc1 ?
ERK EGF block: -3%

How did Cc1cc(/C=C2\NC(=S)N(C)C2=O)ccc1N1CCCC1 do in these assays?
ERK EGF block: -3%

Results for O=[N+]([O-])c1ccc(O)c(Nc2ncnc3ccccc23)c1 ?
ERK EGF block: -16%

What do the screens show for `C=CCOC(=O)N[C@H](/C(C(=O)OC)=C(\C)NCc1ccccc1)c1cccc(OC)c1`?
ERK EGF block: 1%

How did Cn1nc(-c2ccc(Cl)cc2)nc2c(=O)n(C)c(=O)nc1-2 do in these assays?
ERK EGF block: inconclusive; ERK pERK EGF: inconclusive; c-Raf inh: inconclusive; MEK1 kinase inh: inconclusive

How did Cc1cc(C)c(NC(=O)COC(=O)c2cccc3c2C(=O)c2ccccc2C3=O)c(C)c1 do in these assays?
ERK EGF block: -12%

How did COC(=O)C(c1ccc(OC)c(OC)c1)C1c2ccccc2C=C(C)N1C(=O)OC (configuration not stated) do in these assays?
ERK EGF block: -8%

How did CCOC(=O)c1nc2ccccc2nc1C do in these assays?
ERK EGF block: 2%

What do the screens show for `Cc1cc(=O)[nH]c(NCc2ccccc2)n1`?
ERK EGF block: -16%[57.5 µM]

How did Cc1ccc(Nc2ncnc3sc(C)c(C)c23)cc1C do in these assays?
ERK pERK EGF: 11µM*; c-Raf inh: inconclusive; MEK1 kinase inh: -1%

How did Cc1nc2ccccc2nc(=O)c1NNc1ccccc1 do in these assays?
ERK pERK EGF: 14µM*; c-Raf inh: -6; MEK1 kinase inh: -2%

Results for Cc1ccc(NNc2c(C)nc3ccccc3nc2=O)cc1 ?
ERK pERK EGF: 8.9µM*; c-Raf inh: -6; MEK1 kinase inh: 24%

How did O=[N+]([O-])c1ccc(-c2cn3nc(-c4ccccc4)c(-c4ccccc4)nc3n2)cc1 do in these assays?
ERK EGF block: -5%[57.5 µM]

Results for Cn1cccc1C(=O)N1CCC2(CCCN(c3ccccc3)C2)CC1 ?
ERK EGF block: 8%

What do the screens show for `Clc1ccc2scc(CN3CCCCC3)c2c1`?
ERK EGF block: 1%

What do the screens show for `O=C(c1csnn1)N1CCC2(CC1)CCN(c1ccncc1)CC2`?
ERK EGF block: 2%

Results for Cc1ccc2nc(-c3ccccc3)c(-c3ccccc3)nc2c1 ?
ERK EGF block: -10%

What do the screens show for `COc1ccc(C(=O)c2ccc(Cl)c([N+](=O)[O-])c2)cc1`?
ERK EGF block: 8.9µM*; ERK pERK EGF: 16µM*; c-Raf inh: inconclusive; MEK1 kinase inh: -8%

How did COc1cccc(/C=N/Nc2cc(-n3nc(C)cc3-c3ccccc3)ncn2)c1O do in these assays?
ERK EGF block: 8.9µM*; ERK pERK EGF: 11µM*; c-Raf inh: inconclusive; MEK1 kinase inh: -7%

Results for COc1ccc(-c2nc(-c3ccccc3)oc2Nc2ccccc2C)cc1 ?
ERK EGF block: -9%

Results for Cc1csc(SCc2nc3scc(-c4ccccc4)c3c(=O)[nH]2)n1 ?
ERK EGF block: -3%

How did Cc1cc(N/N=C/c2ccccc2O)nc(-c2ccccc2O)n1 do in these assays?
ERK EGF block: -1%

What do the screens show for `COc1ccc(/C=C/C2=C[C@]3(C)C[C@]2(C)[C@H](c2ccc(OC)cc2)CC3=O)cc1`?
ERK EGF block: -6%

What do the screens show for `O=C1c2cccc3c(N4CCCCC4)ccc(c23)C(=O)N1c1ccccc1O`?
ERK EGF block: 0%

How did Nc1ncnc2c1nc(Sc1ccc(Cl)cc1)n2[C@H]1O[C@@H]2COP(=O)(O)O[C@H]2[C@@H]1O do in these assays?
ERK EGF block: 17%

How did O=S(=O)(Nc1nc2ccccc2nc1N1CCN(c2ccccc2)CC1)c1ccc(F)cc1 do in these assays?
ERK EGF block: -3%

What do the screens show for `O=c1c(O)c(-c2ccc(O)c(O)c2)oc2ccccc12`?
ERK EGF block: -10%

What do the screens show for `CCCOc1ccc(/C=N/Nc2ccccc2[N+](=O)[O-])c(O)c1`?
ERK EGF block: inconclusive; ERK pERK EGF: inconclusive; c-Raf inh: inconclusive; MEK1 kinase inh: -3%

Results for Cc1cccc2cc(/C=N/NC(=O)[C@H]3C[C@@H]3c3ccccc3)c(Cl)nc12 ?
ERK EGF block: -10%[57.5 µM]

What do the screens show for `CC(C)CN1CCC(=O)N([C@H](CSc2ccc(Br)cc2)c2ccccc2)CC1`?
ERK EGF block: -1%[57.5 µM]

Results for N#Cc1ccc(CN2CCCC3(CCN(C(=O)c4cnccn4)CC3)C2)cc1 ?
ERK EGF block: 6%

What do the screens show for `Cc1noc(C)c1-c1nccc(NCc2cccnc2)n1`?
ERK EGF block: 20%

How did CC(/C=C/c1ccccc1)=N/NC(=O)c1cc([N+](=O)[O-])cc([N+](=O)[O-])c1 do in these assays?
ERK EGF block: 29%

Results for O=C1c2ccccc2C(=O)c2c1cccc2N1CCCC1 ?
ERK EGF block: 10µM*; ERK pERK EGF: 16µM*; c-Raf inh: inconclusive; MEK1 kinase inh: inconclusive

How did CC(C)[N+]1(C)[C@@H]2CC[C@H]1CC(OC(=O)[C@@H](CO)c1ccccc1)C2 (some centres not stated) do in these assays?
ERK EGF block: -4%

What do the screens show for `O[C@@](CCN1CCCCC1)(c1ccccc1)C1CCCCC1`?
ERK EGF block: -2%[25.7 µM]

What do the screens show for `COc1ccc(C(=O)NCCN2CCOCC2)cc1OC`?
ERK EGF block: -9%

What do the screens show for `CN(C)c1ncnc2ccc(-c3ccccc3C#N)cc12`?
ERK EGF block: 51%

How did Cc1cc(C(C)(C)C)ccc1OCCCCN1CCCC1 do in these assays?
ERK EGF block: -4%

What do the screens show for `CC(C)C[C@@H](CC(=O)N[C@@H](CCC(=O)O)CC(=O)O)NC(=O)[C@@H]1CNCC[C@H]1NC(=O)C[C@H](CCCN)NC(=O)C[C@H](Cc1ccccc1)NC(=O)[C@@H]1CNCC[C@H]1N`?
ERK EGF block: 0%

Results for CCCCCCCCCCCCC/C=C/[C@@H](O)[C@H](COP(=O)([O-])OCC[N+](C)(C)C)NC(=O)CCCCCCCCCCCCCCCCC ?
ERK EGF block: 5%

What do the screens show for `COCC(=O)N1CCC2(CC1)CN(C(=O)Nc1cccc(C#N)c1)C2`?
ERK EGF block: 12%

How did O=C1c2cc(Br)ccc2O[C@@H](c2ccc3c(c2)OCO3)[C@@H]1O do in these assays?
ERK EGF block: 3%

What do the screens show for `C=C(C[C@]1(C(=O)OC)CC2(CC=C(C)C)C(=O)C(C(=O)CC(C)C)=C(O)C(CC=C(C)C)(C1)C2=O)C(=O)OC` (some centres not stated)?
ERK EGF block: -15%
